Results filed as inconclusive are left out. A call without a number means that no potency is given here. Values without a mark were called inactive. The source made the active and inactive calls. The call rests on the fitted dose curve; in most records, active means well fitted inhibition curve with a large enough effect in the repeat runs; inconclusive means weak or mixed curves; inactive means no such curve, though single readings can be large or run the other way.
Target: Cytochrome P450 3A4 (Homo sapiens) (UniProt P08684)
Sequence (P08684 whole entry, looked up): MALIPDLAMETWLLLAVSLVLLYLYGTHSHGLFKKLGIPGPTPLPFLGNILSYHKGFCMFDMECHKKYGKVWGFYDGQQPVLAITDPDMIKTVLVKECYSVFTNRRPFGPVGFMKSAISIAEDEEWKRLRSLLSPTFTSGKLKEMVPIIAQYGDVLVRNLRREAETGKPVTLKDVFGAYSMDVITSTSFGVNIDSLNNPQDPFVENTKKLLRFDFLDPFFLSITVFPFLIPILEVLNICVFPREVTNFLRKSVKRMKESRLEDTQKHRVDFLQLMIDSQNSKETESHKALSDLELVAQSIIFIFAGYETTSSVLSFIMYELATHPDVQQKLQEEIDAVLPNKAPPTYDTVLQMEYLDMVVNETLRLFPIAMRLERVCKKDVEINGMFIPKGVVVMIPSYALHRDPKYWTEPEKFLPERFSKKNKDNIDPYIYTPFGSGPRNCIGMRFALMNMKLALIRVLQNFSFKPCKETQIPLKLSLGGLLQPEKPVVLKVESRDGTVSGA
Test: Cytochrome P450 Family 3 Subfamily A Member 4 (CYP3A4) small molecule antagonists: luciferase reporter qHTS assay (AID 1671201); further: nearly all actives have a fitted effect of over 50% in size
Details: P450-Glo CYP3A4 enzyme, luciferin luminescence, 1 h; series mostly up to 115 µM
Excerpt: National Center for Advancing Translational Sciences [NCATS]
U.S. Environmental Protection Agency [EPA]
National Institutes of Environmental Health Sciences [NIEHS]
National Toxicology Program [NTP]
U.S. Food and Drug Administration [FDA]
Cytochrome P450 (CYP) enzymes are membrane-bound hemeproteins that play a key role in metabolism of drugs and xenobiotics. Evaluation of the effect of chemicals on CYP isozymes is useful to minimize the adverse drug reactions and toxicities in drug development process. Tox21 chemicals were tested for their effect on CYP enzyme activities by using P450-Glo (TM) screening systems (Promega Corporation, Madison, WI). These systems provide a luminescent method containing proluciferin substrates and are converted to luciferin products by CYP isozymes. The luciferin products formed are detected with a luciferin detection reagent, and the amount of light produced is proportional to CYP activity. P450-Glo (TM) CYP3A4 screening system (Catalog. No. V9910) was used to detect the compounds that interfere in CYP3A4 activity. The positive control compound used for CYP3A4 assay is ketoconazole (Sigma-Aldrich, St. Louis, MO).
Tox21 Assay Protocol Summary:
Two ul of enzyme-substrate mix was dispensed into medium binding white/solid 1536-well plates (Greiner Bio-One North America Inc., Monroe, NC) using a BioRaptr Flying Reagent Dispenser (FRD, Beckman Coulter, Brea, CA). Compounds dissolved in DMSO and positive control (ketoconazole) were transferred to the assay plates at 23 nl using a Pintool station (Wako, San Diego, CA). The assay plates were incubated at room temperature for 10 min. Then 2 ul of NADPH regeneration solution was added to each well of the assay plates using an FRD and incubated at room temperature for 1 h. The reaction was stopped by adding 4 ul of detection reagent using an FRD and after 20 min incubation at room temperature the luminescence signal was measured using a ViewLux plate reader (Perkin Elmer, Shelton, CT). Data were expressed as relative luminescence units.
Potency means the concentration at half of the fitted maximal effect.

Row | Structure (SMILES) | Potency | activity change, negative = inhibition
1 | COP(=O)(O)OP(=O)(O)OC | inactive | –
2 | O=C1CCCCO1 | inactive | –
3 | C/C=C(\C)C(=O)OCCc1ccccc1 | inactive | –
4 | CC(O)COC(C)(C)C (stereo not given) | inactive | –
5 | O=C(CN1CCNCC1)NC1CCCCC1 | inactive | –
6 | CC(=O)O[Si](C)(OC(C)=O)OC(C)=O | 5.15 µM (active) | –
7 | COc1cc2c(cc1OC)CN(C(=O)[C@H](C)N[C@@H](CCc1ccccc1)C(=O)O)[C@H](C(=O)O)C2 | inactive | –
8 | C[Si]1(C)O[Si](C)(C)O[Si](C)(C)O[Si](C)(C)O[Si](C)(C)O1 | inactive | –
9 | C#CCN[C@@H]1CCc2ccccc21 | inactive | –
10 | Cn1c(=O)c2[nH]c(Br)nc2n(C)c1=O | inactive | –
11 | CCC(C)C(=O)OCCc1ccccc1 (stereo not given) | inactive | –
12 | CCCCCC/C=C/C(=O)OC | inactive | –
13 | CCCCCCC1(C)CCC(=O)O1 (stereo not given) | inactive | –
14 | CC(=O)Nc1ccc(OC(=O)c2ccccc2OC(C)=O)cc1 | inactive | –
15 | C=CCCCCCCCC | inactive | –
16 | CCCCC1CCC(O)CC1 (stereo not given) | inactive | –
17 | CC(=O)CCc1ccc(OC(C)=O)cc1 | inactive | –
18 | CCCc1ccc(O)cc1 | inactive | –
19 | CC1CCc2c(N3CCC(O)CC3)c(F)cc3c(=O)c(C(=O)O)cn1c23 (stereo not given) | inactive | –
20 | O=Cc1cc2ccccc2o1 | inactive | –

Row | Structure (SMILES) | Potency | activity change, negative = inhibition
21 | CC(C)=CCC/C(C)=C/COC=O | inactive | –
22 | O=C(O)CCCCCC(=O)O | inactive | –
23 | C[C@@H](O)C(=O)O | inactive | –
24 | CN(C)CCCO[C@@H]1[C@H]2OC(C)(C)O[C@H]2O[C@@H]1C(O)CO (stereo not given in full) | inactive | –
25 | CC1OCCC1=O (stereo not given) | inactive | –
26 | N#Cc1ccccc1O | inactive | –
27 | CN(C)C(C)(C)CO | inactive | –
28 | C=C(C)c1cccc(C(C)(C)N=C=O)c1 | 2.83 µM (active) | –
29 | OCCN1CCOCC1 | inactive | –
30 | CCCCCCCCCOC(=O)c1ccccc1C(=O)OCCCCCCCCC | 7.95 µM (active) | –
31 | CC1(C)[C@H]2CC[C@](C)(C2)[C@H]1O | inactive | –
32 | CC(C)OC(=O)CCC(=O)OC(C)C | inactive | –
33 | CNCCS(=O)(=O)O | inactive | –
34 | COC(=O)c1ccccc1C(=O)O | inactive | –
35 | COc1ccc2c(c1)c1c3n2CCN(C)C3=NCC1 | inactive | –
36 | O=C(O)CSCC(=O)NC1CCSC1=O (stereo not given) | inactive | –
37 | CO[Si](CCCn1c(=O)n(CCC[Si](OC)(OC)OC)c(=O)n(CCC[Si](OC)(OC)OC)c1=O)(OC)OC | 17.7 µM (active) | –
38 | Cc1cc(C)c(C(=O)O)c(C)c1 | inactive | –
39 | [O]=[Mo](=[O])=[O] | – | -5.3% [at 23.6 µM]
40 | Cc1ccc2c(c1)C(=O)c1ccccc1C2=O | 7.07 µM (active) | –

Source: PubChem BioAssay (Tox21)
